Compounds without any hit were thinned out: in the full panel of roughly 83,000, 20% have a hit.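 Negative percent growth values reflect cell death: -40 means 40% of the cells present at the start died, and -100 means all died.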 Unmarked numbers belong to inactive results. Active and inactive are the calls of the source. The calls were made as follows: active = growth percent below 10; inactive = the rest.
Assays:
Assay in all cases: NCI-60 one-dose screen, 48 h (100 = growth as untreated, 0 = no growth, -100 = all killed)
Conditions in all cases: 10 µM
[1] = test system: HCT-15 colon
[2] = test system: HT29 colon
[3] = test system: SNB-19 CNS
[4] = test system: U251 CNS
[5] = test system: PC-3 prostate
[6] = test system: SK-MEL-5 melanoma
[7] = test system: UACC-62 melanoma
[8] = test system: LOX IMVI melanoma
[9] = test system: SK-MEL-28 melanoma
[10] = test system: SK-MEL-2 melanoma
[11] = test system: EKVX NSCLC
[12] = test system: SN12C renal
[13] = test system: UO-31 renal
[14] = test system: TK-10 renal
[15] = test system: ACHN renal
[16] = test system: CAKI-1 renal
[17] = test system: A498 renal
[18] = test system: CCRF-CEM leukemia
[19] = test system: MOLT-4 leukemia

Row | Structure (SMILES) | growth [1] | growth [2] | growth [3] | growth [4] | growth [5] | growth [6] | growth [7] | growth [8] | growth [9] | growth [10] | growth [11] | growth [12] | growth [13] | growth [14] | growth [15] | growth [16] | growth [17] | growth [18] | growth [19]
1 | O=c1oc2ccc(-c3ccc(F)cc3F)cc2c(=O)n1-c1ccc(Cl)c(C(F)(F)F)c1 | -12% (active) | 9.55% (active) | 14.7% | 7.99% (active) | 0.205% (active) | -91.4% (active) | -54.1% (active) | -38.6% (active) | -20.1% (active) | -62% (active) | -4.43% (active) | -15% (active) | -3.08% (active) | 15.3% | -10.9% (active) | -15.8% (active) | -17.6% (active) | -5.71% (active) | -8.23% (active)
2 | N#Cc1c(NC(=O)c2cccc(C(F)(F)F)c2)sc2c1CCC(O)=C2 | 20.6% | 80.4% | 42.4% | 39.7% | 39% | -38.3% (active) | 11.5% | 33.9% | 33.9% |  | 22.8% |  | 17.6% | 63.1% | 31.4% | 44.5% |  | 21.9% | 25.9%
3 | CCOC(=O)C1=C(N)N(c2ccccc2)C2=C(C(=O)CC(C)(C)C2)C1c1ccc(Cl)cc1 (stereo not drawn) | 14.5% | 34.8% | 34.9% | 42% | 21.6% | 27.7% | 22.2% |  | 44.5% | 30.2% | 27.7% | 64.2% | 29% | 80.4% | 22.3% | 50.2% | 67.2% | 15.4% | 1.54% (active)
4 | CN1C(=O)/C(=C/c2nccs2)SC1=S | 68.8% | 99.4% | 90.5% | 90.7% | 109% | 96.6% | 79% | 62.7% | 95.8% | 96.9% |  | 75.8% | 78.7% | 162% | 88.1% | 72.9% | 109% |  | 98.8%
5 | CN1CCN(c2ccc(C(=O)/C=C/c3ccc(C#N)cc3)cc2)CC1 | 33.6% | 35.4% | 79.3% | 49.9% | 94.7% | 83.9% | 79.9% | 16.7% | 108% | 104% | 82% | 73.8% | 61.8% | 102% | 83.5% | 63.8% | 103% | 65.9% | 90.5%
6 | CCOc1ccc(/C=N/NC(=O)Cn2nc(Cc3ccccc3)c3onc(C)c3c2=O)cc1 | 63.1% | 42% | -3.49% (active) | -21.4% (active) | 22.5% | 68.3% | 36.9% |  | 54.3% | 3.12% (active) | 23.9% | 8.3% (active) | -2.49% (active) | 25.6% | 6.42% (active) | 12% | -6.43% (active) | 86.6% | 79.6%
7 | Cc1ccc(-c2cc(-c3cc4ccccc4nc3Cl)[nH]c(=O)n2)cc1 | -39.8% (active) | -15.9% (active) |  | -23.5% (active) | 20.7% | 18.1% | 19.3% | -82.4% (active) | 43.3% | 41% |  | 0.368% (active) |  | 26.3% | 38.6% | 24.8% | 57.3% | -30.1% (active) | -21.6% (active)
8 | NS(=O)(=O)c1ccc(NC(=O)CSc2ccc(-c3ccc(Cl)cc3)nn2)c(Br)c1 | 54.1% | 64.7% | 27% | -25.6% (active) | 35.7% | 68.8% | 65.4% | 19.7% | 79.5% | 82.9% | 47.4% | 39.1% | 91% |  | 24.7% | 67% | 0.192% (active) | 83.7% | 90.6%
9 | O=C(N/C(=C1/OCCN1Cc1ccccc1)[P+](c1ccccc1)(c1ccccc1)c1ccccc1)c1ccccc1 | 77.8% | 14.6% | 10.4% | 14.3% | 22.5% | -100% (active) | -36.4% (active) | 6.07% (active) | 22.8% | -27.6% (active) | 14.6% | 7.37% (active) | 83.1% |  | 82.6% | 79.5% | 83% | 13.3% | 20.6%
10 | O=C(Cn1nc(-c2ccccc2)ccc1=O)NNC(=S)NC1CCCCC1 | 97.9% | 127% | 100% | 102% | 96.4% | 100% | 96.2% |  | 108% |  | 98.6% | 101% | 81.2% | 109% | 102% | 98.6% | 121% | 103% | 106%
11 | COc1ccc2nc(Cl)c(-c3cc(-c4ccccc4)nc(=O)[nH]3)cc2c1 | 0.676% (active) | 32.2% | 31.5% | 12.6% | 48.8% | 74.2% | 66.8% | -46.4% (active) | 97.7% | 93.3% | 73.3% | 42.9% |  | 96.9% | 79% | 74.2% | 104% | 16.4% | -11.4% (active)
12 | COC(=O)C[C@](O)(CCCC(C)(C)O)C(=O)O[C@H]1C(OC)=C[C@@]23CCC(=O)N2CCc2cc4c(cc2[C@@H]13)OCO4 | 97.8% | 93.6% | 84.4% | 114% | 89.5% | 98.3% | 89.5% | 78% | 103% | 110% | 103% | 115% | 65% | 101% | 101% | 94.3% | 76.6% | 101% | 73.4%
13 | C=CC(=O)Nc1ccc(C(=O)/C=C/c2ccc(N(C)CCF)cc2)c(O)c1 | -52% (active) | -61.4% (active) | -15.6% (active) |  | 6.54% (active) | -90.7% (active) | -42.6% (active) | -81% (active) | -77.8% (active) | -53.4% (active) | -25% (active) | -60.2% (active) | -96.6% (active) | -23.7% (active) | -68.6% (active) | -90.8% (active) | 17.5% | 13.1% | -3.17% (active)
14 | O=C(Nc1cccc([N+](=O)[O-])c1)Nc1cccc([N+](=O)[O-])c1 | 62.7% | 87.3% | 81.7% | 88.7% | 52% | 69.6% | 68.5% |  | 88.7% |  | 77.1% | 82.4% | 63.9% | 84.2% | 84.8% | 83.7% | 94.4% | 69.7% | 76.4%
15 | C=C(C)[C@@H]1CC[C@]2(C)[C@H](CC=C3[C@@H]4CC(C)(C)CC[C@]4(C(=O)N4CCOCC4)CC[C@]32C)[C@@]1(C)CCCN | -83.6% (active) | -91% (active) | -93.7% (active) | -81.2% (active) | -79.8% (active) | -96.5% (active) | -93.8% (active) | -81.7% (active) | -97% (active) | -92.1% (active) | -84.1% (active) | -89.1% (active) | -100% (active) | -95.7% (active) | -100% (active) | -96.3% (active) | -89.5% (active) | -57.2% (active) | 
16 | Cc1cc(C)nc(NS(=O)(=O)c2ccc(N/C(N)=N/c3nccc(-c4ccccc4)n3)cc2)n1 | 59.4% | 83.5% | 77.8% | 77.6% | 65.4% | 46.3% | 59% | 39.4% | 74.5% | 89.5% | 43% | 73.6% | 34.7% | 76.4% | 61.7% | 43.6% | 71.2% | 67.7% | 38.8%
17 | Cc1ccc2nc(-c3ccc(-c4nnc(SCC(=O)Nc5ccc(Cl)cc5)o4)cc3)[nH]c2c1 | 21.9% | 31.2% | 26.7% | -21% (active) | 14% | 83.9% | 56.3% |  | 39.7% | 95% | 58.7% | -3% (active) | 56.6% | 38.1% | 7.34% (active) | 21.7% | 73.9% | 58.8% | 35.6%

Reference: PubChem BioAssay (NCI)
